An excerpt weighted towards active compounds, which were near 4.8% of everything screened.
DAX1 inh-1 = NR0B1 (DAX1) inhibition; P51843; HEK293 Gal4-DAX1 luciferase reporter, luminescence; inhibition, % at 6.75 µM; 340,000 tested, 0.99% active; AID 504766;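 active means inhibition above the mean over all tested compounds plus 3 SD, cut at about 4.2% in these data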;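 further: inhibition shows as a rise in luminescence from relieved DAX1 repression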
Target sequence (P51843 207-470 limits assumed): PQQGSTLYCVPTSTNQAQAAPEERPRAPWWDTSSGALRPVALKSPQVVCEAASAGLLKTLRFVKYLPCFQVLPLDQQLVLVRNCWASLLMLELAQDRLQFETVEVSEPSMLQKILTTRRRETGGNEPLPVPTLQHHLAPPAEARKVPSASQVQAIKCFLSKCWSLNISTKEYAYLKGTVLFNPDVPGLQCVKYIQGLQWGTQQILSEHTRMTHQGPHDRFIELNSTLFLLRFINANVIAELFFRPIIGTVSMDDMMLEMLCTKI
hgDAF12 agonist = activates the H. glycines DAF-12 receptor ligand-binding domain. HEK293 GAL4-hgDAF12 UAS-luciferase reporter, agonist luminescence; normalized to butyrate control. activation, % at 6.8 µM. 370,000 tested, 1.8% active. AID 687014;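 active means activation above a cutoff set at the mean of all screened compounds plus 3 SD, cut at about 10% in these data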
SMARCA2 act = SMARCA2 function activation, primary screen | MG213 cells, MMTV-luciferase reporter, dexamethasone, overnight | activation, % at 9.1 µM | 370,000 tested, 1% active | AID 652017; in the data active means activation above about 7.8%
ssDAF12 agonist = activates DAF-12 receptor from parasite S. stercoralis. HEK293 ssDAF-12/GRIP1 lit1-tk-luc reporter, luminescence; % of 3 µM dafachronic acid response. activation, % at 6.8 µM. 370,000 tested, 1% active. AID 652126;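 active means activation above the mean over all tested compounds plus 3 SD, cut at about 0.9% in these data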
hcDAF12 agonist = H. contortus DAF-12 activation, primary screen | HEK293 hcDAF-12 lit1-tk-luc reporter, luminescence; 0% DMSO, 100% Δ7-dafachronic acid | activation, % at 6.8 µM | 370,000 tested, 1.4% active | AID 652067;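 active means activation above the mean of all tested compounds plus 3 SD, cut at about 5.5% in these data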
DAX1 inh-2 = blocks DAX1 repression of SF-1 activated StAR promoter; HEK293T StAR-luciferase reporter, SF-1/DAX-1 repression relief; AID 652010; inhibition, % at 6.8 µM; 370,000 tested, 1.1% active;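 active means inhibition above the mean over all tested compounds plus 3 SD, cut at about 3.6% in these data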;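 further: higher inhibition means more luminescence from relief of DAX-1 repression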
DAX1 inh confirm = confirmation of human DAX1 (NR0B1) inhibitors; shares compounds with DAX1 inh-2; 2,400 tested, 87% active; AID 652134; inhibition, % at 6.8 µM; HEK293T StAR-promoter luciferase reporter, SF-1/DAX-1 repression;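 active means inhibition above the average of every tested compound plus 3 SD, cut at about 3.8% in these data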;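 further: active compounds raise luminescence by relieving repression of the StAR reporter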
SF1 mutant ctr = nonselective inhibitor or artifact in SF-1 mutant DAX1 counter-screen; HEK293 StAR-luciferase, SF-1 AF2 mutant, luminescence; inhibition, % at 6.8 µM; shares compounds with DAX1 inh-2; 2,400 tested, 78% active;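 active means inhibition above the mean of all tested compounds plus 3 SD, cut at about 3% in these data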
LXRb hcDAF ctr = counter-screen for hcDAF-12 agonists: agonists of human LXR-beta; shares compounds with hcDAF12 agonist; HEK293 Gal4-LXR tk-luc reporter, luminescence, 24 h; normalized: DMSO 0%, positive control 100%; activation, % at 6.8 µM; 3,400 tested, under 10 active; AID 743027;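 active means mean percent activation of the reporter above a cutoff set as the average over tested compounds plus their standard deviation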
Target sequence (P55055 whole entry, looked up, the tested form may be a part): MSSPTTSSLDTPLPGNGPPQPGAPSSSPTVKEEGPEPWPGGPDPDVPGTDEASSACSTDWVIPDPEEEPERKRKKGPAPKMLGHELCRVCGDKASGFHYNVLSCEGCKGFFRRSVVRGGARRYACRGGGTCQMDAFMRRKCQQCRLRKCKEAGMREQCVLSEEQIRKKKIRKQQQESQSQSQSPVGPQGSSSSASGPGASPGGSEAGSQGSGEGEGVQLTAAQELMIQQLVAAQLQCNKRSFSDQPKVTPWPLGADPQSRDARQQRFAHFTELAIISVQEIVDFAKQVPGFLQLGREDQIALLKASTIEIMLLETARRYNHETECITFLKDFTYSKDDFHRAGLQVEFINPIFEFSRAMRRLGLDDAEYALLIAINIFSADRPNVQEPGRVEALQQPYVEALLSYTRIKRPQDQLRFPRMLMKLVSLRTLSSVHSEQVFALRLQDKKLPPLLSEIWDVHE
hcDAF12 conf = hcDAF-12 agonism, confirmation assay; shares compounds with hcDAF12 agonist; HEK293 hcDAF-12 lit1-tk-luc reporter, luminescence; % of Δ7-dafachronic acid response; activation, % at 6.8 µM; 3,400 tested, 61% active;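 active means mean activation across triplicate tests above the threshold derived from the earlier primary screen, cut at about 5.5% in these data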
A number is an active result.

O=C(Nc1ncccc1O)c1ccc2ccccc2c1 was read as DAX1 inh-1 inactive, hgDAF12 agonist 12, SMARCA2 act inactive, ssDAF12 agonist inactive, hcDAF12 agonist 9.9, DAX1 inh-2 10, DAX1 inh confirm 14, SF1 mutant ctr 7.4, LXRb hcDAF ctr inactive and hcDAF12 conf 6.9.
COc1ccc(-c2ccc(C(=O)Nc3cc(OC)c(OC)c(OC)c3)c3occc23)c(C)c1 was read as hgDAF12 agonist inactive, SMARCA2 act inactive, ssDAF12 agonist inactive, hcDAF12 agonist inactive and DAX1 inh-2 inactive.
Screening O=C(CCc1nnc(-c2ccccc2)o1)NCC1CCN(C2CCCC2)CC1 returned DAX1 inh-1 inactive, hgDAF12 agonist inactive, SMARCA2 act inactive, ssDAF12 agonist inactive, hcDAF12 agonist inactive and DAX1 inh-2 inactive.
N#Cc1ccsc1NC(=O)CSc1nncs1 was read as DAX1 inh-1 inactive, hgDAF12 agonist 16, SMARCA2 act inactive, ssDAF12 agonist inactive, hcDAF12 agonist 9.4, DAX1 inh-2 8.4, DAX1 inh confirm 11, SF1 mutant ctr 5.2, LXRb hcDAF ctr inactive and hcDAF12 conf 11.
For O=C(Nc1ccc2c(c1)CCC2)c1ccc(F)cc1 the results were DAX1 inh-1 inactive, hgDAF12 agonist 20, SMARCA2 act inactive, ssDAF12 agonist inactive, hcDAF12 agonist 6.7, DAX1 inh-2 5.7, DAX1 inh confirm 13, SF1 mutant ctr 5.4, LXRb hcDAF ctr inactive and hcDAF12 conf 6.6.
Cc1ccc(NC(=O)c2sc3ccccc3c2Cl)nc1 was read as DAX1 inh-1 inactive, hgDAF12 agonist 20, SMARCA2 act inactive, ssDAF12 agonist inactive, hcDAF12 agonist 10, DAX1 inh-2 5.1, DAX1 inh confirm 11, SF1 mutant ctr 3.1, LXRb hcDAF ctr inactive and hcDAF12 conf 18.
Cc1ccn2c(CC(C)(C)C)c(-c3ccc(F)cc3)nc2c1 was read as DAX1 inh-1 inactive, hgDAF12 agonist inactive, SMARCA2 act inactive, ssDAF12 agonist inactive, hcDAF12 agonist 6.7, DAX1 inh-2 5.6, DAX1 inh confirm 8.8, SF1 mutant ctr 6.6, LXRb hcDAF ctr inactive and hcDAF12 conf inactive.
Screening CC1(c2nnc(-c3ccncc3)o2)CC(c2ccc(F)cc2)=NO1 (centres undefined) returned DAX1 inh-1 inactive, hgDAF12 agonist inactive, SMARCA2 act inactive, ssDAF12 agonist inactive, hcDAF12 agonist inactive and DAX1 inh-2 inactive.
For Cc1ccc(C(=O)c2sc3nsc(C)c3c2N)cc1 the results were DAX1 inh-1 inactive, hgDAF12 agonist 13, SMARCA2 act inactive, ssDAF12 agonist 1.1, hcDAF12 agonist 7.2, DAX1 inh-2 5.0, DAX1 inh confirm 14, SF1 mutant ctr 5.4, LXRb hcDAF ctr inactive and hcDAF12 conf 8.7.
For CCOC(=O)c1sc(=NC(=O)c2ccccc2Br)n(C)c1C the results were DAX1 inh-1 inactive, hgDAF12 agonist 11, SMARCA2 act inactive, ssDAF12 agonist inactive, hcDAF12 agonist 13, DAX1 inh-2 7.4, DAX1 inh confirm 9.6, SF1 mutant ctr 4.2, LXRb hcDAF ctr inactive and hcDAF12 conf 10.
Screening Brc1ccc(/C=N/Nc2ccc3ccccc3n2)cc1 returned DAX1 inh-1 inactive, hgDAF12 agonist inactive, SMARCA2 act inactive, ssDAF12 agonist inactive, hcDAF12 agonist inactive and DAX1 inh-2 inactive.
c1ccc(-c2ccccn2)nc1 was read as DAX1 inh-1 inactive, hgDAF12 agonist inactive, SMARCA2 act inactive, ssDAF12 agonist inactive, hcDAF12 agonist inactive and DAX1 inh-2 inactive.
CC(C)(C)OC(=O)NCCCc1ccc2c(c1)[C@]1(CCC[C@@H](OCc3ccccc3)[C@@H]1NC(=O)CCc1ccccc1)C(=O)N2Cc1ccccc1 was read as hgDAF12 agonist inactive, SMARCA2 act inactive, ssDAF12 agonist inactive, hcDAF12 agonist inactive and DAX1 inh-2 inactive.
Nc1[nH]c(C(=O)c2ccc(Br)cc2)c(-c2ccncc2)c1C(=O)c1ccccc1 was read as hgDAF12 agonist inactive, SMARCA2 act inactive, ssDAF12 agonist inactive, hcDAF12 agonist inactive and DAX1 inh-2 inactive.
For CN(C)c1ccc(/C=C/CNC[C@H]2O[C@@H](n3ccc(N)nc3=O)[C@H](O)[C@@H]2O)cc1 the results were DAX1 inh-1 inactive, hgDAF12 agonist inactive, SMARCA2 act inactive, ssDAF12 agonist inactive, hcDAF12 agonist inactive and DAX1 inh-2 inactive.
Screening O=C1c2ccccc2C(c2nnnn2-c2ccc3c(c2)OCCO3)N1CCCN1CCOCC1 (centres undefined) returned hgDAF12 agonist inactive, SMARCA2 act inactive, ssDAF12 agonist inactive, hcDAF12 agonist inactive and DAX1 inh-2 inactive.
For O=C(Nc1ccc(N2CCOCC2)c(Cl)c1)c1ccc(Cl)cc1 the results were DAX1 inh-1 inactive, hgDAF12 agonist inactive, SMARCA2 act inactive, ssDAF12 agonist inactive, hcDAF12 agonist inactive and DAX1 inh-2 inactive.
Screening C[C@@H]1CN([C@H](C)CO)C(=O)CCCn2nncc2CO[C@H]1CN(C)S(=O)(=O)c1ccc(Oc2ccccc2)cc1 returned DAX1 inh-1 inactive, hgDAF12 agonist inactive, SMARCA2 act inactive, ssDAF12 agonist inactive, hcDAF12 agonist inactive and DAX1 inh-2 inactive.
Brc1ccc2[nH]c3c(c2c1)CCC3 was read as DAX1 inh-1 inactive, hgDAF12 agonist inactive, SMARCA2 act inactive, ssDAF12 agonist inactive, hcDAF12 agonist inactive and DAX1 inh-2 inactive.
For Cc1ccc(CC(=O)N2CCN(S(=O)(=O)c3ccccc3)CC2)cc1C the results were DAX1 inh-1 inactive, hgDAF12 agonist inactive, SMARCA2 act inactive, ssDAF12 agonist inactive, hcDAF12 agonist inactive and DAX1 inh-2 inactive.
Screening CC(C)N1CCC(=NNC(=O)c2ccccc2[N+](=O)[O-])CC1 returned DAX1 inh-1 inactive, hgDAF12 agonist inactive, SMARCA2 act inactive, ssDAF12 agonist inactive, hcDAF12 agonist inactive and DAX1 inh-2 inactive.
Screening O=C(O)c1ccc(N=NNc2cccc([N+](=O)[O-])c2)cc1 returned DAX1 inh-1 inactive, hgDAF12 agonist inactive, SMARCA2 act inactive, ssDAF12 agonist inactive, hcDAF12 agonist 6.7, DAX1 inh-2 5.1, DAX1 inh confirm 14, SF1 mutant ctr 8.0, LXRb hcDAF ctr inactive and hcDAF12 conf inactive.
For Cc1ccc(-c2noc(-c3ccccc3Br)n2)cc1 the results were DAX1 inh-1 4.2, hgDAF12 agonist 14, SMARCA2 act inactive, ssDAF12 agonist 2.9, hcDAF12 agonist 16, DAX1 inh-2 5.5, DAX1 inh confirm 16, SF1 mutant ctr 7.8, LXRb hcDAF ctr inactive and hcDAF12 conf 21.
